Measured values reported in PubChem BioAssay.
The source made the active and inactive calls.

Assays:
[1] = small molecules captured by biotinylated probe aFSTL3 – biochemical, small-molecule microarray, fluorescence 635/667, stem cell growth factor project, primary screen (AID 1064); details: higher = more signal;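 also: measures binding of the biotinylated anti-FSTL3 antibody to printed compounds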
[2] = binders from COS7 lysate, DM2A8 probe, primary screen, torsin A project, cell lysate, small-molecule microarray, fluorescence 635/667 (AID 1065); details: higher = more signal, COS7 lysate expressing mutant human TOR1A
[3] = small molecules captured by biotinylated probe aFGF2 – biochemical, small-molecule microarray, fluorescence 635/667, stem cell growth factor project, primary screen (AID 1067); details: higher = more signal;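 also: measures binding of biotinylated aFGF2 protein to printed compounds on slides; z-score merges feature fluorescence and signal-to-noise across triplicate slides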
[4] = small molecules captured by biotinylated probe aFGF10 – biochemical, small-molecule microarray, fluorescence 635/667, stem cell growth factor project, primary screen (AID 1071); details: higher = more signal;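 also: score merges 667 nm spot intensity and signal to noise from triplicate slides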
[5] = biological target: Neurogenic locus notch homolog protein 2 (Homo sapiens) (UniProt Q04721); assay: small molecules binding Notch2 protein – biochemical, small-molecule microarray, 635 nm fluorescence, stem cell growth factors, primary screen (AID 1073); details: higher = more signal
Neurogenic locus notch homolog protein 2 (Homo sapiens), sequence (Q04721 whole entry, looked up, canonical isoform): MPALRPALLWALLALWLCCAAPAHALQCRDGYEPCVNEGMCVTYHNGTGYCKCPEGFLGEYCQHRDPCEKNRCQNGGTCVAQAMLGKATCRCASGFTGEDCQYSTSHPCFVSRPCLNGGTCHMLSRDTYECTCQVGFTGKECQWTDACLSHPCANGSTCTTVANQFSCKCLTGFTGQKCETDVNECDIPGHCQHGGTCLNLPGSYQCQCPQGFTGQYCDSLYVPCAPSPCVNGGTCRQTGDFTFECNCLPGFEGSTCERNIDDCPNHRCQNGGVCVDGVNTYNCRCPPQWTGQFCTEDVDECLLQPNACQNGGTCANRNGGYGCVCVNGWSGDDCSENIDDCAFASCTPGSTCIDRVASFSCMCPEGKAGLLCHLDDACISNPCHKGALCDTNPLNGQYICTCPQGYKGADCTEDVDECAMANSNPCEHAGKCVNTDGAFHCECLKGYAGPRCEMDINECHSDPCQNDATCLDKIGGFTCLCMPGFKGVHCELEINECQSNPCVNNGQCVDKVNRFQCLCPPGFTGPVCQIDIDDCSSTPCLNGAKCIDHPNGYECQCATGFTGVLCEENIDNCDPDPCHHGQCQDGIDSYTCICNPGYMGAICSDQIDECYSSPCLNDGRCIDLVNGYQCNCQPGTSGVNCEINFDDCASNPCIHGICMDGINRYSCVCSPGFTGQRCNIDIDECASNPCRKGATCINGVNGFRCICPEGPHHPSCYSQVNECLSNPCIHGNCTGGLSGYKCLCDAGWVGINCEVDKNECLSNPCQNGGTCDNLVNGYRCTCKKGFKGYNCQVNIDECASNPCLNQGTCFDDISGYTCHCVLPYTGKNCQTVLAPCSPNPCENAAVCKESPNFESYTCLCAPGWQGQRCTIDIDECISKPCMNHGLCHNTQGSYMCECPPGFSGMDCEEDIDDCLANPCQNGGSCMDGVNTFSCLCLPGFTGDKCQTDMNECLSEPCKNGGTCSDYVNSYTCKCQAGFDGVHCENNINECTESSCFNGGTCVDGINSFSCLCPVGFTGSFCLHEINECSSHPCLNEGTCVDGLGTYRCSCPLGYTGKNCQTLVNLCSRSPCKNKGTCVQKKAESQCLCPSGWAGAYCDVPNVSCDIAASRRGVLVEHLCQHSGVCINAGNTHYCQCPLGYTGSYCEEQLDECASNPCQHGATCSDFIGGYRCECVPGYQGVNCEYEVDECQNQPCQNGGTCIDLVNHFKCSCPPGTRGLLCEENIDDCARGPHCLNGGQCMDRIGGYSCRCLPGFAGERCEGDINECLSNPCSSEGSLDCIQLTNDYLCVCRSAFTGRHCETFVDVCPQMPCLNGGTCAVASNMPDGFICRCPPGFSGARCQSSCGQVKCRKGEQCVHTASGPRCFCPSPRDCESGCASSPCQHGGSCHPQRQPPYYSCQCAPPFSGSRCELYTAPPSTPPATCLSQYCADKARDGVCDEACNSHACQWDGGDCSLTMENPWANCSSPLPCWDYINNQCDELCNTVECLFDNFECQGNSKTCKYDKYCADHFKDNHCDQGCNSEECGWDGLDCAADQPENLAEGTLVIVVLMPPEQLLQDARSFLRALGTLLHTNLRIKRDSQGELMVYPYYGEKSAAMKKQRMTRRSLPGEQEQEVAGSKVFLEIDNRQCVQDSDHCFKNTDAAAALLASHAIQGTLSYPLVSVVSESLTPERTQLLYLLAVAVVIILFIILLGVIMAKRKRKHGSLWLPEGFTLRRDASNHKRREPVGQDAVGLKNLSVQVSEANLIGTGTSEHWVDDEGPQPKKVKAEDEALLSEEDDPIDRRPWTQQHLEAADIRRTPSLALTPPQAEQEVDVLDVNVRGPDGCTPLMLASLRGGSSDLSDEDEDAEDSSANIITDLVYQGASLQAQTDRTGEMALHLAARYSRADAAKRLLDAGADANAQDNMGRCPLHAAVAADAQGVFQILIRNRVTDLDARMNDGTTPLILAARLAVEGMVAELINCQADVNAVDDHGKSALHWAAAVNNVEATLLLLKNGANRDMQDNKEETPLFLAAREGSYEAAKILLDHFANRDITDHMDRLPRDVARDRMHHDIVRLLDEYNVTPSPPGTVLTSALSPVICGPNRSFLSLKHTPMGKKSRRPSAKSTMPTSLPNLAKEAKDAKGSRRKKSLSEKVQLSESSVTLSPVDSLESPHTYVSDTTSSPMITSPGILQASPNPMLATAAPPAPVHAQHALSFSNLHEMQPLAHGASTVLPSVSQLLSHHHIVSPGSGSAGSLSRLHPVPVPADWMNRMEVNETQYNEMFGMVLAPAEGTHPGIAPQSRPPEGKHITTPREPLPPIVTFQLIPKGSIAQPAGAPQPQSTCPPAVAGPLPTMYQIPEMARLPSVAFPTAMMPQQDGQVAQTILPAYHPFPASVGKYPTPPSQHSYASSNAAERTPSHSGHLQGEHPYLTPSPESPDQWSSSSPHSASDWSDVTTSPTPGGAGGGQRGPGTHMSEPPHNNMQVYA

[6] = biological target: Pro-neuregulin-1, membrane-bound isoform (Homo sapiens) (UniProt Q02297); assay: small molecules binding neuregulin-1 protein – biochemical, small-molecule microarray, fluorescence 635/667, psychiatric disease protein project, primary screen (AID 1075); details: NRG1 binding, 635 nm fluorescence, higher = more signal;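 also: score combines 667 nm spot fluorescence with signal to noise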
Pro-neuregulin-1, membrane-bound isoform (Homo sapiens), sequence (Q02297 whole entry, looked up, the tested form may be a part, canonical isoform): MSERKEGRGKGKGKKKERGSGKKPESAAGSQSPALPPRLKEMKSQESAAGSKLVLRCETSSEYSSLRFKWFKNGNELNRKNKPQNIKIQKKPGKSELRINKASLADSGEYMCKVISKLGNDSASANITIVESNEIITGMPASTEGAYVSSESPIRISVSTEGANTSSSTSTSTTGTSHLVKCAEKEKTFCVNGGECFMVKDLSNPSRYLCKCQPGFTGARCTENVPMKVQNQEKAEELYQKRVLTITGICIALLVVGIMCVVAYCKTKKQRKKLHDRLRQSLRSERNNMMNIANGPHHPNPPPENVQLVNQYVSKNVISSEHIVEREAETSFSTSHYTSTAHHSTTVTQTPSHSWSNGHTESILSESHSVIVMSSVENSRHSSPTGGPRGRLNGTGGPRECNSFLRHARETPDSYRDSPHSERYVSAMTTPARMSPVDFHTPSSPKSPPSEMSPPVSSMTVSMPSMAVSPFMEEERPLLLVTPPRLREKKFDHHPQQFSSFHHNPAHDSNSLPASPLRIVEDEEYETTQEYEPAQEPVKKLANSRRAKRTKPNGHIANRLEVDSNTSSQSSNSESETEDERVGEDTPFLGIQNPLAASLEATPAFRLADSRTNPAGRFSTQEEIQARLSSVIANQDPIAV

[7] = test system: Neuregulin-1 EGF-like domain; assay: small molecules binding NRG1 EGF domain – biochemical, small-molecule microarray, 635 nm fluorescence, primary screen (AID 1081); details: higher = more signal;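 also: binding of the protein to compounds printed on small-molecule microarray slides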
[8] = FRG1 expression reporter modulators in myotubes – cell-based, C2C12 myotubes, firefly/Renilla luciferase, luminescence, FRG1 inhibition for FSHD, primary screen (AID 1084); details: FRG1 promoter luciferase, higher = more signal, called active from +8 up or from −8 down
[9] = small molecules captured by biotinylated probe aFST – biochemical, small-molecule microarray, fluorescence 635/667, stem cell growth factor project, primary screen (AID 1086); details: higher = more signal;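 also: score merges 667 nm fluorescence with signal-to-noise of each printed compound spot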
[10] = binders of probe aHhip on microarray, primary screen, stem cell growth factor project, biochemical, small-molecule microarray, fluorescence 635/667 (AID 1087); details: higher = more signal;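 also: score merges spot fluorescence at 667nm with spot signal to noise ratio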

Row | SMILES | composite z-score [1] | composite z-score [2] | composite z-score [3] | composite z-score [4] | composite z-score [5] | composite z-score [6] | composite z-score [7] | z-score [8] | composite z-score [9] | composite z-score [10]
1 | CCOC(=O)[C@H]1C/C=C/C[C@H](C(=O)OCC)C(=O)O[C@H]2[C@@H](OC)O[C@H](CO)[C@@H](OC(=O)c3c(OC)cccc3OC)[C@@H]2OC1=O | 1.03 | 0.321 | -0.0275 | 0.259 | 0.297 | 1.12 | 1.02 | 0.418 (inactive) | 0.951 | 1.32
2 | C=C(CCCC)C(=O)CC[C@@H](OC(=O)c1ccccc1-c1ccccc1C(=O)O)c1ccc(OCCO)cc1 | -0.281 | 0.358 | -0.128 | 0.826 | -0.278 | 0.529 | 0.562 | -0.109 (inactive) | 0.135 | 0.011
3 | COC(=O)[C@@]1(Cc2ccccc2)[C@H]2c3cc(C(=O)N(C)C)n(Cc4ccsc4Br)c3C[C@H]2CN1C(=O)c1ccccc1 | 0.102 | 0.106 | 0.215 | 0.746 | 1.61 | 0.823 | 1.12 | 0.332 (inactive) | 1.67 | -0.113
4 | CC(C)[Si]1(C(C)C)O[C@@H](c2ccccc2)c2cc(-c3ccc(-c4ccc(Cl)c(Cl)c4)o3)nc(-c3ccccc3)c21 | -0.104 | 0.291 | -0.0953 | -0.0933 | -0.0802 | 0.398 | -0.39 | 0.97 (inactive) | 0.0481 | -0.0645
5 | COC(=O)[C@@]1(Cc2ccc(OC)cc2)[C@H]2c3cc(C(=O)N(C)C)n(CCc4ccccn4)c3C[C@H]2CN1C(=O)c1ccccc1 | 1.63 | -0.0525 | 0.638 | 0.402 | 1.61 | 0.428 | 1.05 | 0.845 (inactive) | 1.38 | 0.47
6 | C[N+](C)(C)CCCCCCNC(=O)[C@@H]1C[C@@H]2C(=O)N[C@@H](Cc3ccccc3)C(=O)N2[C@@H]1c1cccc(OCCO)c1 | -0.0274 | 0.673 | -0.0969 | 0.44 | -0.165 | 1.2 | 1.34 | 1.5 (inactive) | 0.143 | 0.236
7 | CN1C(=O)C2C=CC(C(O)C#Cc3ccccc3)N(N3CCCCC3)C2C1=O (stereo not given) | 0.819 | 1.34 | 0.454 | 0.762 | 1.44 | 1.19 | 1.19 | -0.995 (inactive) | 1.16 | -0.0655
8 | [N-]=[N+]=Nc1ccccc1[C@@H]1OC(c2ccc(OCCCO)cc2)=N[C@]1(Cc1ccccc1)C(=O)N1CCOCC1 | 0.324 | 0.0788 | 0.14 | 0.781 | 1.55 | 1.26 | 1.2 | -1.5 (inactive) | 0.802 | 0.0053
9 | CCOC(=O)C[C@H]1[C@H](OC(=O)c2ccc(-c3ccccc3)cc2)[C@@H](NC(=O)Cc2ccc(OC)cc2)c2cc(OCCCO)ccc2N1C(=O)c1ccccc1 | -0.0117 | -0.354 | -0.0316 | 0.23 | 0.255 | 0.176 | 0.3 | -0.831 (inactive) | 0.376 | -0.0391
10 | NCCCCCNC(=O)[C@@H]1C[C@@H]2C(=O)N[C@@H](Cc3ccccc3)C(=O)N2[C@@H]1c1ccc(O)cc1 | 0.266 | 0.0499 | 0.0257 | 0.507 | 1.12 | 1.05 | 1.24 | 0.227 (inactive) | 0.918 | -0.175
11 | COCCOC(=O)N1C(=O)[C@@]2(c3cc(C#CC4(O)CCCCCC4)ccc31)[C@H](c1ccc(OCCO)cc1)N1[C@H](c3ccccc3)[C@H](c3ccccc3)OC(=O)[C@H]1[C@@H]2C(=O)N1CCN(c2ncccn2)CC1 | -0.407 | 0.485 | -0.0242 | 0.612 | 1.03 | 1.09 | 0.966 | -0.254 (inactive) | 0.557 | -0.0645
12 | C=C[C@@H](COC(=O)OC(C)(C)C)N(Cc1ccc(OC)cc1)S(=O)(=O)c1ccc(Br)cc1 | -0.492 | 0.544 | -0.0598 | 0.0626 | 0.779 | 0.142 | 0.8 | -2.35 (inactive) | 0.481 | 0.0505
13 | CC(C)C(O)C1C=CC2C(=O)N(c3ccccc3)C(=O)C2N1Nc1ccc([N+](=O)[O-])cc1 (stereo not given) | 0.549 | -0.0664 | 0.0485 | 0.569 | 0.951 | 1.34 | 0.8 | 1.07 (inactive) | 0.886 | -0.214
14 | CCCC[C@@H]1C[C@H]1[C@@H](NC(=O)C(C)(C)C)c1ccc(C(F)(F)F)cc1 | 1.54 | 0.466 | -0.0785 | -0.38 | -1.36 | 0.669 | 0.55 | -0.571 (inactive) | -0.347 | 0.235
15 | C=C(CCCC)/C(=C/C[C@@H](OC(C)=O)c1ccc(OCCO)cc1)c1cnc2ccccc2c1 | 0.0374 | 0.372 | -0.0598 | 0.242 | 0.913 | 0.952 | 1.01 | -1.51 (inactive) | -0.156 | -0.0618
16 | COC(=O)[C@@]1(CCS(=O)(=O)c2ccccc2)N=C(c2ccc(OCCCO)cc2)O[C@H]1c1ccccc1CN=[N+]=[N-] | 0.959 | 0.38 | -0.0533 | -0.303 | 0.914 | 0.975 | 1.23 | -3.26 (inactive) | 0.883 | -0.0634
17 | NC(=O)N1C(=O)C2C(C1=O)C1C=C(c3ccc(CO)cc3)C2C(c2cccs2)N1Cc1cccc(OC(F)(F)F)c1 (stereo not given) | 0.677 | 0.639 | -0.0085 | 0.326 | -0.596 | 1.3 | 0.106 | -0.723 (inactive) | 0.322 | -0.0645

Row | SMILES | composite z-score [1] | composite z-score [2] | composite z-score [3] | composite z-score [4] | composite z-score [5] | composite z-score [6] | composite z-score [7] | z-score [8] | composite z-score [9] | composite z-score [10]
18 | CN(C)C(=O)[C@]1(Cc2ccccc2N=[N+]=[N-])N=C(c2ccc(OCCCO)cc2)O[C@@H]1c1ccccc1N=[N+]=[N-] | 0.0009 | 0.827 | 0.0155 | 0.183 | 1.47 | 1.01 | 1.26 | -1.74 (inactive) | 1.15 | 0.0373
19 | CC(C)[Si](C#Cc1ccc(Oc2ccccc2)cc1)(O[Si](C#Cc1ccc(Oc2ccccc2)cc1)(C(C)C)C(C)C)C(C)C | -0.496 | 0.253 | -0.133 | 0.967 | 0.766 | -0.0929 | 0.664 | -0.421 (inactive) | -0.0273 | -0.0994
20 | O=C(NC1CC1)[C@@H]1c2ccccc2C(=O)N(Cc2ccccc2Cl)[C@H]1c1ccc(CO)cc1 | -0.255 | 0.256 | -0.104 | 0.486 | 0.532 | 0.93 | 1.32 | -2.22 (inactive) | 0.882 | -0.15
21 | COC(=O)C(CC#Cc1ccc2c(c1)[C@]1(C(=O)N2)[C@H](C(=O)Nc2nc3ccccc3s2)[C@H]2C(=O)O[C@H](c3ccccc3)[C@H](c3ccccc3)N2[C@@H]1c1ccc(O)cc1)C(=O)OC | -0.485 | 0.919 | 0.0495 | 0.621 | 1.33 | 1.37 | 1.36 | 1.28 (inactive) | 0.688 | -0.0618
22 | CO[C@H]1O[C@H](CO)[C@@H](OC(=O)Nc2cccc(F)c2)[C@H](OC(=O)Nc2ccccc2)[C@@H]1OC(=O)Nc1ccccc1 | -0.139 | 0.995 | 0.185 | 1.17 | 1.51 | 1.51 | 1.19 | 1.17 (inactive) | 0.7 | -0.137
23 | CC1CC/C=C\[C@H]2OC34C=CCN(C(C)(C)C)C(=O)[C@H]3N(CCO)C(=O)[C@@H]4C2C(=O)O1 (stereo not given in full) | -0.133 | 0.0564 | -0.217 | -0.749 | -1.56 | -1.02 | 0.784 | 0.0503 (inactive) | -0.529 | -0.0645
24 | C[C@H]1NC(=O)[C@@]23C(=O)N[C@@H](Cc4ccccc4)C2[C@H](C)[C@@]2(C)O[C@H]2C3/C=C/C/C=C\CNC(=O)[C@@H]2CCCN2C1=O (stereo not given in full) | -0.468 | -0.454 | 0.0653 | 0.479 | 0.521 | 0.425 | 0.909 | 0.182 (inactive) | 0.145 | -0.132
25 | COC(=O)[C@@]1(Cc2ccc(OC)cc2)[C@H]2c3cc(C(=O)N(C)C)n(C)c3C[C@H]2CN1C(=O)c1ccccc1 | 0.32 | 0.35 | 0.24 | 0.759 | 1.66 | 1.85 | 1.18 | 1.76 (inactive) | 1.48 | 0.658
26 | N#Cc1ccc(NN2C(C(O)C(c3ccccc3)c3ccccc3)C=CC3C(=O)N(c4ccccc4)C(=O)C32)cc1 (stereo not given) | 0.223 | 0.135 | -0.0462 | 0.952 | 1.65 | 1.77 | 1.15 | -0.621 (inactive) | 1.93 | 0.0585
27 | C=CC(=C)[C@H]1Oc2ccccc2S(=O)(=O)N2CCC[C@@H]12 | 0.289 | 0.196 | -0.116 | -0.185 | -0.128 | -0.57 | -0.595 | -0.0188 (inactive) | 0.303 | -0.329
28 | C[N+](C)(C)CCCCNC(=O)[C@@H]1C[C@@H]2C(=O)N[C@@H](Cc3ccccc3)C(=O)N2[C@@H]1c1cccc(OCCO)c1 | 0.241 | -0.108 | -0.147 | 0.394 | -0.39 | 1.01 | 1.14 | 1.51 (inactive) | -0.253 | -0.195
29 | COc1ccc([C@H]2OC[C@@H]3C[C@@H](Cc4ccccc4)C(=O)N32)cc1 | -0.446 | 0.466 | 0.0216 | 0.526 | 0.426 | -0.103 | 1.11 | -3.02 (inactive) | 0.357 | 0.115
30 | CC(C)C(=C=CC[C@H](O)c1ccc(OCCO)cc1)CCO | -0.0762 | 0.887 | -0.1 | 0.904 | 0.255 | 1.69 | 0.895 | 0.305 (inactive) | 0.326 | -0.0994
31 | CC(=O)n1cc(C(O)C2C=CC3C(=O)N(c4ccccc4)C(=O)C3N2Nc2ccc([N+](=O)[O-])cc2)c2ccccc21 (stereo not given) | 0.889 | 1.44 | -0.0605 | -0.0938 | 1.24 | 1.23 | 1.22 | -0.438 (inactive) | 1.02 | 0.0274
32 | C=C(CCCC)/C(=C/C[C@H](OC(C)=O)c1ccccc1OCCO)c1cc(C(=O)OC)ccc1OC | -0.198 | -0.268 | -0.134 | 0.339 | -0.264 | -0.35 | 0.48 | -0.214 (inactive) | -0.201 | -0.134
33 | O=C1OCCC/C=C\[C@H]2OC34C=CCN(Cc5ccccc5)C(=O)[C@H]3N(CCCO)C(=O)[C@@H]4C12 (stereo not given in full) | 0.985 | 2.29 | -0.145 | -0.458 | -1.15 | 0.822 | 0.703 | 0.308 (inactive) | -0.572 | -0.0994
